Laboratory results from PubChem BioAssay (NCATS).
Inconclusive results are not listed. Active and inactive are the calls of the source. The call rests on the fitted dose curve; in most records, active means well fitted curve in the direction sought with a large enough effect; inconclusive means small, poorly fitted or top-dose-only effect, or another doubt; inactive means no such curve, though single readings can be large; an effect the other way counts as inactive or inconclusive.

What was measured:
[1] = Confirmation and Secondary Assay for Modulators of Hemoglobin Beta Chain Splicing at IVS2 654 locus (AID 910); conditions: HeLa EGFP-654 splicing reporter, GFP fluorescence, 48 h; series mostly up to 46.1 µM;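 further: HeLa cells stably carrying EGFP split by mutant beta-globin IVS2-654 intron; per-well total GFP intensity by laser scanning cytometry after 2-day treatment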
Summary of the method: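 Readout: per-well total peak green fluorescence (488 nm ex, 500–520 nm em) from objects 5–250 µm, reflecting correct splicing of an EGFP-654 reporter. Compounds were applied for 2 days at 37 °C to overnight-plated HeLa EGFP-654 cells; controls were DMSO and 500 nM IVS2-654 PNA.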

[2] = Confirmation and Secondary Assay for Modulators of Hemoglobin Beta Chain Splicing at IVS2 705 locus (AID 930); conditions: HeLa EGFP-705 splicing reporter, GFP fluorescence, 48 h; series mostly up to 46.1 µM;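 further: HeLa cells stably expressing the EGFP-705 splicing reporter; GFP fluorescence per well restored by corrected splicing of the IVS2-705 intron in EGFP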
Summary of the method: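 First, HeLa EGFP-705 cells are seeded at 500/well in Optimem with 2% FCS and left overnight. Next, compound or DMSO is added for 2 days. Finally wells are laser-scanned and total peak GFP intensity scored.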

[3] = biological target: Cytochrome P450 3A4 (Homo sapiens) (UniProt P08684); experiment: qHTS Assay for Inhibitors and Substrates of Cytochrome P450 3A4 (AID 884); conditions: recombinant CYP3A4, Luciferin-PPXE luminescence; series mostly up to 57.1 µM; further: nearly all actives have a fitted effect of over 50% in size
Summary of the method: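 20 nM human CYP3A4 with 25 uM Luciferin-PPXE (at KM) in 200 mM KPO4, preincubated 10 min with compound; NADPH regeneration started a 60 min RT reaction. Luciferin detected by luminescence, normalized to 57 uM ketoconazole as full inhibition.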

[4] = biological target: Cytochrome P450 2C9 (Homo sapiens) (UniProt P11712); experiment: qHTS Assay for Inhibitors and Substrates of Cytochrome P450 2C9 (AID 883); conditions: recombinant CYP2C9, luciferin-H luminescence, 60 min; series mostly up to 57.1 µM; further: nearly all actives have a fitted effect of over 60% in size
Summary of the method: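 Inhibition of CYP2C9 is scored as loss of luminescence, with 57uM sulphaphenazole defining 100% inhibition. Substrate Luciferin-H is used at 100uM, equal to its KM; enzyme at 10nM in 25mM KPO4, 60 min at 37C with NADPH regeneration.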

[5] = biological target: Cytochrome P450 2D6 (Homo sapiens) (UniProt P10635); experiment: qHTS Assay for Inhibitors and Substrates of Cytochrome P450 2D6 (AID 891); conditions: recombinant CYP2D6, luciferin-ME EGE luminescence; series mostly up to 57.1 µM; further: nearly all actives have a fitted effect of over 60% in size
Summary of the method: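 Human CYP2D6 (5 nM) with 30 uM Luciferin-ME EGE (at Km) in 100 mM KPO4, compound preincubated 10 min, then NADPH regeneration system for 60 min at room temperature. Luciferin read by luminescence; normalized to 1.43 uM quinidine.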

[6] = biological target: Cytochrome P450 2C19 (Homo sapiens) (UniProt P33261); experiment: qHTS Assay for Inhibitors and Substrates of Cytochrome P450 2C19 (AID 899); conditions: recombinant CYP2C19, luciferin-H EGE luminescence; series mostly up to 57.1 µM; further: nearly all actives have a fitted effect of over 60% in size
Summary of the method: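 5nM enzyme + 10uM Luciferin-H EGE (=KM), 50mM KPO4; cpd pin-transferred, 10 min 37C; NADPH regen, 60 min 37C; stopped w/ luciferin detection reagent, 20 min; luminescence. Normalized to 57uM ketoconazole (AC100).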

Measured: Potency

Cytochrome P450 3A4 (Homo sapiens), sequence (P08684 whole entry, looked up): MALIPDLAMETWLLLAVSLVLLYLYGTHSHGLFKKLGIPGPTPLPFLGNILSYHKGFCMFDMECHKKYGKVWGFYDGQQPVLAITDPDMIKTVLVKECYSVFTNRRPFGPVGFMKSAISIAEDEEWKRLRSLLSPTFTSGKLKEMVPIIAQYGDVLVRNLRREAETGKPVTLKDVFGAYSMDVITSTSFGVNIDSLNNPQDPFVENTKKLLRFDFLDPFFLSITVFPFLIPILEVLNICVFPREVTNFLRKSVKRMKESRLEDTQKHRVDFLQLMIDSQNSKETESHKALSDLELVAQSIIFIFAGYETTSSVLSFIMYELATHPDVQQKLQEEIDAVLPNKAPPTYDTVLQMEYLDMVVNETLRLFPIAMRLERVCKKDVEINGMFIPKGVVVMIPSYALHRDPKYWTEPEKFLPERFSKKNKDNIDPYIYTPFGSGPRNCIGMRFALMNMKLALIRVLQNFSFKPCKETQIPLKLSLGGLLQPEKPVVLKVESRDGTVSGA
Cytochrome P450 2D6 (Homo sapiens), sequence (P10635 whole entry, looked up): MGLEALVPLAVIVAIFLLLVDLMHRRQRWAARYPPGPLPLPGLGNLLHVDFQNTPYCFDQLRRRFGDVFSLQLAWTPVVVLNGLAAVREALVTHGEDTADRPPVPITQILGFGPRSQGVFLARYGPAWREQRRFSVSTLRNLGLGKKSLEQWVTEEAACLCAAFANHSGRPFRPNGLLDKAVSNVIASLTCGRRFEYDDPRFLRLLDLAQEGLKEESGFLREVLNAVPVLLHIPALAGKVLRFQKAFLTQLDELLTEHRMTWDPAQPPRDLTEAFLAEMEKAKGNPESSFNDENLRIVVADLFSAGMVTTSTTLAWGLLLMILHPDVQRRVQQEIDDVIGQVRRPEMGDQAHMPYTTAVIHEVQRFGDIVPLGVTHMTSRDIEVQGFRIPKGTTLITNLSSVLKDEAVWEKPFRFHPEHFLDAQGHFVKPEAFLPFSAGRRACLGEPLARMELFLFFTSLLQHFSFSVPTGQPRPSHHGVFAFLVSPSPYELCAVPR
Cytochrome P450 2C9 (Homo sapiens), sequence (P11712 whole entry, looked up): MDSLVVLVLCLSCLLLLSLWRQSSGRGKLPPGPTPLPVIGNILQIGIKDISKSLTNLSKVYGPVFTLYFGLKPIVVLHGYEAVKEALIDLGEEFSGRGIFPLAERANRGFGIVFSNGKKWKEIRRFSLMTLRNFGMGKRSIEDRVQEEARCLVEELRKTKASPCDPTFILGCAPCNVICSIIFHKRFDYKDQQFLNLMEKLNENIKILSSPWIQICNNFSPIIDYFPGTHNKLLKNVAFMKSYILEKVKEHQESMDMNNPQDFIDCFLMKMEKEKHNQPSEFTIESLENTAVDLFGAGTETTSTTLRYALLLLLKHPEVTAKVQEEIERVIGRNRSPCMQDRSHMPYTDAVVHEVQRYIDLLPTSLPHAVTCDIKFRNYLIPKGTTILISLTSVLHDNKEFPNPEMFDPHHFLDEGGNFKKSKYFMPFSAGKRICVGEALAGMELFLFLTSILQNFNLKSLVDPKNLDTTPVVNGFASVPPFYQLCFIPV
Cytochrome P450 2C19 (Homo sapiens), sequence (P33261 whole entry, looked up): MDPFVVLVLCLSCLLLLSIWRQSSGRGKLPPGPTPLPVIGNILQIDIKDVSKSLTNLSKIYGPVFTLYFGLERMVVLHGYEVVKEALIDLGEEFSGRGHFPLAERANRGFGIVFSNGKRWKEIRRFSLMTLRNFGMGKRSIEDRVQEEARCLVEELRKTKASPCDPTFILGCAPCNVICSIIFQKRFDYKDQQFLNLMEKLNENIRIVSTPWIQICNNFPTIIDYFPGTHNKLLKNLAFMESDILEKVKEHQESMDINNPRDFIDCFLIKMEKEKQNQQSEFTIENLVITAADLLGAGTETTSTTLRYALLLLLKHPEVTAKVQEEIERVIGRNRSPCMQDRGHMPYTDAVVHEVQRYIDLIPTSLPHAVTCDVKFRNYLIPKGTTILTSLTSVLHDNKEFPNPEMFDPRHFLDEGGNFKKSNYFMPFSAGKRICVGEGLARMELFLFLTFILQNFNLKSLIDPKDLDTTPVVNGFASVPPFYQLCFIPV

O=C(/C=C/c1ccc(O)cc1)c1ccc(O)cc1O
inactive: [1] | [2]

Cc1c(N)c(=O)n(-c2ccccc2)n1C
inactive: [1] | [2]

O=C(O)c1ccccc1Nc1cccc(C(F)(F)F)c1
inactive: [3] | [1] | [2]

Cc1ccc(C(=O)c2ccc(CC(=O)O)n2C)cc1
inactive: [3] | [1] | [2]

N=c1ccn2c(n1)O[C@H]1[C@H](O)[C@@H](CO)O[C@H]12
inactive: [4] | [5] | [6]

N=C(N)N
inactive: [3] | [1] | [2]

CCCSc1ccc2nc(NC(=O)OC)[nH]c2c1
not listed: [3]
inactive: all other assays above

CC(C(=O)O)c1ccc2c(c1)[nH]c1ccc(Cl)cc12 (configuration not stated)
inactive: [3] | [1] | [2]

Nc1nc(Cl)nc2c1ncn2[C@@H]1O[C@H](CO)[C@@H](O)[C@H]1O
inactive: [3] | [1] | [2]
